# Reference: PubChem BioAssay AID602250 (The Scripps Research Institute Molecular Screening Center, 2012)
# The whole screen tested about 360,000 compounds, of which about 2,200 (0.61%) were called active. Shown is part of a subset that was picked to be rich in actives. Values without a mark were called inactive.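 How the source made its calls: active means inhibition above a per-plate cutoff, the plate's mean sample inhibition plus 3 SD (cut at about 24% in these data); inactive means the rest.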
# Assay: calcium signal blockers in parental CHO-K1 cells – cell-based, Fluo-8 calcium fluorescence, full deck, 1536-well, counter-screen for M1 antagonist project, primary screen (AID 602250);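 further: 0% = DMSO plus EC80 ATP and 100% = DMSO alone without ATP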
# Conditions: ATP-induced calcium, Fluo-8 fluorescence, at 3 µM, stronger effect = higher value
row,Structure (SMILES),inhibition
1,Cn1nccc1C(=O)NC1CCCc2c1cnn2-c1ccccc1F (centres undefined),26.9% (active)
2,CCCC(C)c1nnc(NC(=O)C2CC(=O)N(c3ccc(OCC)cc3)C2)s1 (centres undefined),-4.36%
3,Cc1cc(S(=O)(=O)NCC(C)C)ccc1OCC(=O)NC1CC1,7.62%
4,COC(=O)C1=C(N)Oc2cc(C)oc(=O)c2C1c1cccnc1 (centres undefined),-3.67%
5,Cc1nn(Cc2ccc(F)cc2)c(C)c1NC(=O)c1noc2c1CCc1ccccc1-2,24.5% (active)
6,CC1CCCCN1S(=O)(=O)CCNC(=O)c1ccccc1 (centres undefined),14.2%
7,COc1ccc(-c2nn(-c3ccccc3)cc2C(=O)Nc2nccs2)cc1OC,33.9% (active)
8,Cc1c(-c2ccccc2)cn2c1-c1ccc(C)n1CC2,43.4% (active)
9,CCOC(=O)c1cc2occc2n1CC(=O)NC1CCC(C)CC1 (centres undefined),-7.77%
10,O=C(Nc1c(C(=O)N2CCCCC2)cnn1-c1ccccc1)c1ccco1,-0.49%
11,O=C1OC(Cc2ccccc2)C(c2ccccc2)C1=O (centres undefined),-2.69%
12,Cc1cc(C)c(C#N)c(N2CCC(C(N)=O)CC2)n1,23.7% (active)
13,CN(Cc1cnccn1)C(=O)c1cc(COc2cccc(C(F)(F)F)c2)on1,-4.38%
14,CC(OC(=O)CCC(=O)c1ccccc1)C(=O)Nc1ccc(F)cc1 (centres undefined),1.59%
15,CCOC(=O)[C@H]1[C@H]2COc3ccc(Br)cc3[C@@H]2N2C(=O)CN(C)C(=O)[C@@]12C,-3.65%
16,CCOC(=O)N/N=C1\CC(C)S(=O)(=O)c2ccc(Cl)cc21 (centres undefined),-8.64%
17,Cc1ccccc1N1CCN(C2CCCN(C(=O)c3cn4c(C)cccc4n3)C2)CC1 (centres undefined),-0.61%
18,Cc1cccc(CSc2nc3c(c(=O)n2C)SCC3)c1,27.6% (active)
19,CCCCn1c(=S)[nH]c2cc(S(=O)(=O)N3CCCCC3)ccc21,-12.6%
20,Cc1sc(NC(=O)C2=COCCO2)c(C#N)c1C,-16.8%
21,CCCC1(C(=O)OCC)NC(c2ccc(N(C)C)cc2)C2C(=O)N(c3ccc4c(c3)OCCO4)C(=O)C21 (centres undefined),-5.19%
22,Cc1cc(NC(=O)Cn2nc(C(F)(F)F)c3c2CCCC3)no1,-9.16%
23,Cn1cncc1COC(=O)c1ccc(Cl)cc1,9.06%
24,CC(C)N1CCc2c(sc(NC(=O)Cc3ccccc3)c2C#N)C1,24.7% (active)

row,Structure (SMILES),inhibition
1,CC(=O)c1cccc(OCc2cc(C(=O)NC(C)Cc3cccnc3)no2)c1 (centres undefined),-0.09%
2,CC(C)C1C(=O)N(Cc2cn(CCC3OCCO3)nn2)CCS(=O)(=O)N1Cc1ccc(-c2ccccc2C(F)(F)F)cc1 (centres undefined),-1.16%
3,CCN(CC)CCn1c2c(c(SCC(=O)Nc3nc4ccccc4s3)nc1=O)CCCC2,28.3% (active)
4,CN(CC(=O)Nc1cccc(F)c1)C(=O)C1=COCCO1,9.82%
5,C=CCNC(=S)NNc1ncnc2sc3c(c12)CC(C)(C)OC3,-3.73%
6,CC1(C)C2CCC13CS(=O)(=O)NC3C2 (centres undefined),-9.03%
7,CC(=O)c1ccc(NC(=O)CCNS(=O)(=O)c2cc(Br)cnc2N)cc1,0.07%
8,O=c1[nH]c(CSc2ccccc2)nc2c1oc1ccccc12,-8.98%
9,CCN(CC)CC(=O)Nc1sc2c(c1C(=O)c1ccccc1C)CCC2,3.09%
10,CCCOCC(O)CC(CC)C(=O)NNC(=S)Nc1ccccc1 (centres undefined),1.16%
11,CN(C(=O)CSc1nnc(-c2n[nH]c3ccccc23)o1)c1ccccc1,-5.61%
12,Cc1noc(C)c1S(=O)(=O)Nc1cc(C(F)(F)F)ccc1N1CCOCC1,3.45%
13,CSc1nccc(NC(=O)c2ccc(C(C)(C)C)cc2)n1,24.6% (active)
14,Cc1c(Cl)cccc1NC(=O)Nc1ccc(C(=O)N2CCCC2)cc1,-18.4%
15,O=C(NNC(=S)NCc1ccccc1)c1ccc(OC(F)F)cc1,-9.25%
16,CCN(CC)CCn1c2c(c(SCC(=O)Nc3ccc(C(C)C)cc3)nc1=O)CCC2,-0.47%
17,COc1ccc(C(=O)NCCCN2CCOCC2)cc1Br,8.25%
18,Cn1c(SCC(=O)NC2CCCCC2)nnc1-c1ccc(N)cc1,3.52%
19,Cc1ccc(C)c(NC(=O)C2Cc3ccccc3CN2C(=O)OCc2ccccc2)c1 (centres undefined),-8.92%
20,Nc1ccccc1C(=O)NC1CCCCNC1=O (centres undefined),-4.31%
21,CN1CCN(Cc2nc3cc(NC(=O)COc4ccc([N+](=O)[O-])cc4)ccc3n2C)CC1,-3.48%
22,CC(C)OCCCNc1ncnc2c1[nH]c1ccc(F)cc12,26.5% (active)
23,CCC(C)(C(=O)Nc1ccccc1C)N(C(=O)CNC(C)=O)c1ccc(C)cc1 (centres undefined),-1.48%
24,CCC(=O)N1c2ccc(S(=O)(=O)NCc3ccco3)cc2CC1C (centres undefined),-18.4%

row,Structure (SMILES),inhibition
1,CCCCOc1ccc(N(CC(=O)NC(C)C)C(=O)CCC(=O)Nc2ccccn2)cc1,23.1%
2,CCc1ccc(/C=N/NC(=O)c2ccc(OC3CCCC3)cc2)s1,3.77%
3,Cc1nn(Cc2ccccc2)c(C)c1C(=O)N1CCN(CC(=O)Nc2ccccc2Cl)CC1,23.9% (active)
4,COC(=O)c1ccc(-c2c(-c3ccccc3)ncc3cc(OC)c(OC)cc23)cc1,8.1%
5,COc1cc([N+](=O)[O-])ccc1NC(=O)COC(=O)CCOc1ccc(C)cc1,-5.41%
6,O=C(c1cc(COc2c(F)cccc2F)on1)N1CCSCC1,-8.58%
7,Cc1cccc(S(=O)(=O)N(C)C[C@@H]2OCc3cnnn3CCCC(=O)N([C@H](C)CO)C[C@@H]2C)c1,1.2%
8,CCN(CC(=O)Nc1cc(Cl)ccc1C)C(=O)CN1C(=O)NC2(CCCC2)C1=O,-4.87%
9,COc1ccc(Cl)cc1NC(=O)CN(C)C(=O)c1cn(-c2ccccc2)nc1-c1cccs1,-12.4%
10,CCC(C)NC(=O)Cn1nc(C(F)(F)F)c2c1CCC2 (centres undefined),-24.7%
11,O=S(=O)(Nc1ccc2nc(-c3ccco3)[nH]c2c1)c1ccccc1,-1.24%
12,CCOC(=O)c1c(N=CN(C)C)c(C#N)c2n1CCCC2,-8.04%
13,COc1ccc(C(=O)N2CCCC(C(=O)c3ccccc3OC)C2)cc1OC (centres undefined),36.9% (active)
14,O=C1C=CN2CCCC2CC1 (centres undefined),-0.95%
15,CCN(CC(=O)Nc1ccc2c(c1)OCO2)S(=O)(=O)c1ccccc1,-6.57%
16,COc1ccc(C)c(Cn2c(-c3nonc3N)nc3ccccc32)c1,-35.1%
17,COc1ccc(OCc2cc(C(=O)N3CCCC3)no2)c2ccccc12,-10.3%
18,COCCCN(C(=O)Cn1ncc2c(=O)oc3ccc(C)cc3c21)C(C)c1ccncc1 (centres undefined),-9.26%
19,N/C(=N\OC(=O)N1c2ccccc2Sc2ccccc21)c1ccc(Br)cc1,-4.6%
20,COc1ccc(Nc2oc(-c3ccccc3Cl)nc2C#N)cc1,-14.3%
21,CC(C)C(=O)Nc1ccc2c3c(cccc13)CC2,-5.37%
22,CCCCN1C(=O)C(=O)N(CC(=O)Nc2cccc(C(C)=O)c2)C1=O,10.5%
23,O=C(C1CCCO1)N1CCN(S(=O)(=O)c2ccc(Br)cc2)CC1 (centres undefined),5.99%
24,O=C(Nn1cc(C(=O)N2CCN(c3ccccc3F)CC2)c2ccccc2c1=O)c1cnccn1,-2.09%

row,Structure (SMILES),inhibition
1,COc1ccc(-c2cc(C(=O)N(C)Cc3ccc(OC)c(OC)c3OC)c3ccccc3n2)cc1OC,26.8% (active)
2,CC(C)n1cnc2c(NCc3ccccc3)cc(OCC3CCN(C)CC3)cc21,-18.6%
3,O=C1NC(Cc2ccccc2)c2nc3ccc(Br)cc3c(=O)n2-c2cc3ccccc3cc21 (centres undefined),12.3%
4,Cn1c(NCc2cccnc2)nc2cc(-c3ccc(F)cc3)sc2c1=O,-2.34%
5,COc1ccc(C(=O)OCC(=O)Nc2cccc(C(C)=O)c2)cc1OC,-4.37%
6,CCCCNC(=O)CSc1nc2ccc(NC(=O)CSc3nnc(N)s3)cc2s1,-6.75%
7,Cc1ccc(S(=O)(=O)N2CCC(=O)N([C@H](COCc3ccccc3)C(C)C)CC2)cc1,41.5% (active)
8,Cc1ccc(S(=O)(=O)N(Cc2ccc(Cl)cc2)c2ccccc2C(=O)NCc2cccnc2)cc1,22.6%
9,COc1ccc(-c2nn(C)c(=O)c3ccccc23)cc1NC(=O)COc1ccccc1,23.8% (active)
10,COc1cc(OC)cc(-c2nnc(SCC(=O)Nc3ccc(C(=O)O)cc3)s2)c1,-8.28%
11,O=S(=O)(c1cccc(S(=O)(=O)N2CCC(n3nnc4ccccc43)CC2)c1)N1CCCCC1,25.7% (active)
12,O=C(O)CCCCCCCCc1cn(CN2C(=O)c3ccccc3C2=O)nn1,12.6%
13,O=C(COc1ccccc1)N1CCN=C1SCc1cccc(F)c1,-5.27%
14,O=C(Nc1ccc(Cl)cc1)c1csc([C@H]2C[C@H](O)[C@@H](CO)O2)n1,20.1%
15,COc1ccc2c(c1)C=CC1(O2)N(CCO)c2ccccc2C1(C)C (centres undefined),-4.71%
16,COC(=O)Cc1c(O)ccn(Cc2cccc(C(F)(F)F)c2)c1=O,-6.45%
17,COc1ccccc1CNC(=O)c1cc(-c2cc(Cl)ccc2C)n[nH]1,-17.7%
18,O=C(NN1C(=O)C2CCCCC2C1=O)c1ccco1 (centres undefined),-4.97%
19,CCCCN(C)C(=O)c1ccc2c(c1)N(CC)C(=O)c1ccccc1S2(=O)=O,18%
20,COCCn1c(Cc2cccn2C)nnc1SCC(=O)Nc1nccs1,-7.19%
21,CCOC(=O)C1=CCC(c2ccc(F)cc2)N(S(=O)(=O)c2ccc(C)cc2)C1 (centres undefined),31.3% (active)
22,O=C(Cc1ccc(Cl)cc1)NC(=S)Nc1ccccc1O,31.4% (active)
